Assay in all cases: NCI-60 one-dose screen, 48 h (100 = growth as untreated, 0 = no growth, -100 = all killed)
Holding throughout (conditions): 10 µM unless noted

Assay [1] has as its system HCT-15 colon.
Assay [2] relates to HT29 colon.
Assay [3] deals with SNB-75 CNS.
The subject of assay [4] is SNB-19 CNS.
The subject of assay [5] is U251 CNS.
Assay [6] has as its system PC-3 prostate.
In assay [7] the test system is SK-MEL-5 melanoma.
The subject of assay [8] is UACC-62 melanoma.
Assay [9] relates to LOX IMVI melanoma.
In assay [10] the test system is SK-MEL-28 melanoma.
In assay [11] the test system is SK-MEL-2 melanoma.
In assay [12] the test system is EKVX NSCLC.
The subject of assay [13] is SN12C renal.
Assay [14] relates to UO-31 renal.
The subject of assay [15] is TK-10 renal.
Assay [16] relates to ACHN renal.
Assay [17] concerns CAKI-1 renal.
Assay [18] relates to A498 renal.
The subject of assay [19] is CCRF-CEM leukemia.
The subject of assay [20] is MOLT-4 leukemia.

Drawing on PubChem BioAssay (NCI), this text covers growth for 7 compounds.

“And” between values parts separate entries of the source, which are not always exact repeats. Equal values may be shown once. The panel holds about 83,000 compounds, 20% with a hit somewhere; the sample as a whole holds those more often.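 Results are percent growth after 48 hours of single-concentration exposure. 100 means growth as in untreated cells, lower positive values show inhibition; negative values down to -100 show cell death.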 The source made the active and inactive calls. The calls were made as follows: active = growth percent below 10; inactive = the rest.

Regarding `COc1cc(-c2nn(-c3cccc(NC(=O)CCN4CCN(C)CC4)c3)cc2-c2ccncc2)ccc1Cl`, the growth is 21.2% (inactive) in assay [1]; -17.4% (active) in assay [2]; -5.41% (active) in assay [3]; 44% (inactive) in [4]; 21.5% (inactive) in assay [5]; 14% (inactive) in assay [6]. Further, the growth in [7] was 8.48% (active); in [8], 28.2% (inactive); in [9], -16% (active); in [10] it was 16.9% (inactive); in assay [11] it was 2.29% (active); in [12], 47.1% (inactive). Besides, the growth was 33.3% (inactive) in assay [13]; 41.5% (inactive) in assay [14]; 39.2% (inactive) in assay [15]; 51.7% (inactive) in [16]; 38.7% (inactive) in assay [17]; 14.1% (inactive) in [18]. The growth in assay [19] was 9.08% (active); in assay [20], 12.7% (inactive).

`CCOC(=O)c1nnn(Cc2cc(=O)oc3c2ccc2ccccc23)c1C`: the growth is 104% (inactive) in assay [1]; 96.7% (inactive) in assay [2]; 91.6% (inactive) in assay [3]; 98.2% (inactive) in assay [4]; 104% (inactive) in [5]; 89.2% (inactive) in assay [6]. The growth in assay [7] is 101% (inactive); in assay [8], 98.7% (inactive); in assay [9] it was 101% (inactive); in [10] it was 109% (inactive); in assay [11] it was 110% (inactive); in assay [12], 105% (inactive). For the same compound, the growth in assay [13] was 96.7% (inactive); in assay [14] it was 77.3% (inactive); in [15], 101% (inactive); in assay [16] it was 97.9% (inactive); in [17], 98% (inactive); in [18], 108% (inactive). The growth in assay [19] is 88.2% (inactive); in [20] it was 108% (inactive).

`O=c1oc2c(Br)cc(Br)cc2cc1-c1cc(-c2ccc(-c3cc(-c4cc5cc(Br)cc(Br)c5oc4=O)nc(-c4cc5cc(Br)cc(Br)c5oc4=O)c3)cc2)cc(-c2cc3cc(Br)cc(Br)c3oc2=O)n1`: the growth was 111% (inactive) in assay [1]; 90.8% (inactive) in assay [2]; 105% (inactive) in assay [3]; 101% (inactive) in assay [4]; 107% (inactive) in assay [5]; 97.5% (inactive) in assay [6]. Moreover, the growth in assay [7] was 108% (inactive); in assay [8] it was 102% (inactive); in assay [9] it was 99.5% (inactive); in assay [10], 112% (inactive); in [11], 101% (inactive); in [12], 105% (inactive). The growth in [13] was 107% (inactive); in assay [14] it was 80.6% (inactive); in [15], 107% (inactive); in assay [16], 103% (inactive); in [17] it was 110% (inactive); in assay [18] it was 95.9% (inactive). Also, the growth in [19] is 101% (inactive); in [20] it was 102% (inactive).

On to `COc1ccc(-c2csc(NC(=O)CN3CCN(CCO)CC3)n2)cc1NS(=O)(=O)c1cccc2c(N(C)C)cccc12`, for which the growth in assay [1] was 39.6% (inactive); in assay [2], 20.1% (inactive); in assay [3], 78.2% (inactive); in assay [4], 74.3% (inactive); in assay [5] it was 29.5% (inactive); in [6] it was 72.7% (inactive). Moreover, the growth in assay [7] was 58.5% (inactive); in [8], 89% (inactive); in assay [9], -57.9% (active); in assay [10] it was -2.57% (active); in assay [11] it was 86.9% (inactive); in assay [12] it was 80.9% (inactive). For the same compound, the growth in assay [13] was 89.1% (inactive); in assay [14], 61.4% (inactive); in [15], 109% (inactive); in assay [16] it was 87% (inactive); in [17] it was 75.6% (inactive); in [18], 102% (inactive). In addition, the results for the growth in [19] and in assay [20] were 54.8% (inactive) and 65.4% (inactive), respectively.

As to `O=C1OCC2=C1C(c1cccc(C(F)(F)F)c1)c1cc3c(cc1N2CCO)CCC3` (stereo not given), the growth was 6.24% (active) in assay [1]; 1.24% (active) in assay [2]; 46% (inactive) in assay [3]; 23% (inactive) in assay [4]; 12.4% (inactive) in assay [5]; 21.7% (inactive) in assay [6]. The growth in assay [7] is 0.201% (active); in assay [8], 41.7% (inactive); in [9] it was 16.5% (inactive); in assay [10], 52.8% (inactive); in assay [11], 9.34% (active); in assay [12], 40.7% (inactive). Also, the growth is 24.9% (inactive) in assay [13]; 35.5% (inactive) in [14]; 53.9% (inactive) in assay [15]; 23.4% (inactive) in [16]; 26.9% (inactive) in assay [17]; 1.23% (active) in [18]. For the same compound, the growth was 6.63% (active) in [19] and 7.83% (active) in assay [20].

As for `O=C(CCl)N(O)c1ccc(/C=C/c2ccccc2)cc1`, the growth in [1] is 78.3% (inactive) and 66.3% (inactive); in [2], 73.1% (inactive) and 38.7% (inactive); in assay [3], 95.9% (inactive) and 96.3% (inactive); in [4], 90.1% (inactive) and 86.7% (inactive); in assay [5], 81.5% (inactive) and 73.5% (inactive); in [6], 85.7% (inactive) and 86.6% (inactive). In addition, the growth in assay [7] is 68.6% (inactive) and 65.3% (inactive); in assay [8], 74.6% (inactive) and 72.2% (inactive); in [9], 46.8% (inactive) and 36.1% (inactive); in assay [10] it was 107% (inactive) and 112% (inactive); in assay [11], 88.1% (inactive) and 77.7% (inactive); in [12] it was 81.7% (inactive). For the same compound, the growth in assay [13] was 63.3% (inactive) and 48.8% (inactive); in assay [14] it was 66.4% (inactive) and 65.2% (inactive); in assay [15] it was 89.7% (inactive) and 81.1% (inactive); in assay [16] it was 97.8% (inactive) and 87.6% (inactive); in assay [17] it was 95.3% (inactive) and 91.1% (inactive); in assay [18] it was 69.2% (inactive) and 87.1% (inactive). Also, the growth is -4.68% (active) and 10.3% (inactive) in assay [19]; 7.08% (active) and 12.4% (inactive) in assay [20].

Consider `NC1=CC(=O)c2cccnc2C1=O`, for which the growth in [1] is 19.9% (inactive); in assay [2], 54.8% (inactive); in assay [3], -81.2% (active); in [4], 6.26% (active); in assay [5], -82% (active); in assay [6], 15.4% (inactive). For the same compound, the growth in [7] was -97.8% (active); in assay [8], -90.5% (active); in [9], -74.3% (active); in assay [10], -73.7% (active); in [11] it was -46.6% (active); in assay [12] it was -20.8% (active). Also, the growth in assay [13] was -85.2% (active); in assay [14] it was -98.2% (active); in [15] it was 94.3% (inactive); in assay [16], 5.89% (active); in [17] it was -69.4% (active); in assay [18] it was 81.9% (inactive). The growth in assay [19] was -24.3% (active); in assay [20], -46.4% (active).
